Bioassay records from PubChem.
An excerpt weighted towards active compounds, which were near 22% of everything screened.
cytoskel mod – modifiers of cytoskeleton assembly | HUVEC TNFa F-actin phalloidin imaging, high content | inhibition, % at 2 µM | hit rate 0.18% among 91,000 | AID 836;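 active = inhibition above the batch mean plus 3 SD and confirmed as a hit by visual image inspection, cut at about 30% in these data, passing the limit was not always enough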
CYP2C9 act – CYP2C9 (human) activation; AID 1024; P11712; activation factor at 5 µM; hit rate 1.4% among 96,000; recombinant CYP2C9, luciferin-H conversion, luminescence; stronger effect = higher value; factor 1 = untreated enzyme, 0 = blocked;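 active = activation factor of 2 or more for CYP2C9 at a 5 µM dose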
Target sequence (P11712 whole entry, looked up): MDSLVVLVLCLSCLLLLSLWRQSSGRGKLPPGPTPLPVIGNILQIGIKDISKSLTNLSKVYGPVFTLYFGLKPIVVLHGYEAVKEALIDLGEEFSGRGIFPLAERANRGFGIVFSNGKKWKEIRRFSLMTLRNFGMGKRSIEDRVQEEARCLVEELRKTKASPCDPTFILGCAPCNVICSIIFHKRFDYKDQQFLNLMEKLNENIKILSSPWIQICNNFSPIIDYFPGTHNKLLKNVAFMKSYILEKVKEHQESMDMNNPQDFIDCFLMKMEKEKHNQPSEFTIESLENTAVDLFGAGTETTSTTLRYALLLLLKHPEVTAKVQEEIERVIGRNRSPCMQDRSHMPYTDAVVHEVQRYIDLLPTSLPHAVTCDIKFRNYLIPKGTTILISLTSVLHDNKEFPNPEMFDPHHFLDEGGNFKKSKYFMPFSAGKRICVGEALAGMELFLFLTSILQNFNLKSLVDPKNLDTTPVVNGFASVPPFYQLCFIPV
E-sel TNF inh – blocks E-selectin expression induced by TNF alpha; inhibition, % at 2 µM; hit rate 0.71% among 120,000; HUVEC TNFa-induced E-selectin immunofluorescence, high content;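 active = inhibition above the batch mean plus 3 SD, and confirmed as a hit on visual image review, cut at about 43% in these data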
CYP2C19 activ – activators of human cytochrome P450 2C19; P33261; recombinant CYP2C19, luciferin-H EGE luminescence; stronger effect = higher value; 0 = fully inhibited enzyme, 1 = untreated enzyme; activation factor at 5 µM; 96,000 tested, under 10 active; AID 1025;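 active = activation factor of at least 2 at 5 µM in the primary screen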
CYP2C19 inhib – inhibitors of human CYP2C19; AID 778; P33261; CYP2C19 Supersomes, luciferin-H EGE luminescence, 30 min; inhibition, % at 5 µM; hit rate 21% among 96,000;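 active = CYP2C19 inhibition above a set limit at 5 µM in the primary screen, cut at about 50% in these data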
CYP2C9 inh – blocks human cytochrome P450 2C9 | P11712 | CYP2C9 Supersomes, luciferin-H conversion, luminescence | inhibition, % at 5 µM | hit rate 20% among 96,000 | AID 777;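 active = blocking of liver enzyme CYP2C9 beyond about 50% at 5 µM, limit read from the data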
Numbers stand for hits; . = inactive; / = no result shown.

SMILES	cytoskel mod	CYP2C9 act	E-sel TNF inh	CYP2C19 activ	CYP2C19 inhib	CYP2C9 inh
COc1ccc(S(=O)(=O)N(C)c2ccc(C(=O)N3CCOCC3)cc2)cc1	.	.	.	.	.	.
COC(=O)c1ccc2c(=O)n(Cc3ccco3)c(SCC(=O)Nc3ccc(C)c(Cl)c3)nc2c1	.	.	.	.	.	77
Cc1cc(N/C=C/C(=O)c2cccc3ccccc23)no1	.	.	/	.	57	.
CC(=O)c1cccc(NC(=O)COc2ccc(S(=O)(=O)N3CCCCC3)cc2)c1	.	.	.	.	66.6	67.4
Cc1c(C(=O)NCCSCc2c(Cl)cccc2Cl)cccc1[N+](=O)[O-]	.	.	.	.	.	.
O=C(NCCO)c1cccc(S(=O)(=O)N2CCCCC2)c1	.	.	.	.	.	.
COc1ccc(OC)c(NC(=O)c2ccccc2NS(=O)(=O)c2cccc3cccnc23)c1	.	.	.	.	77	92
CCOc1ccc(S(=O)(=O)N2CCCCCC2)cc1	.	.	.	.	92	.
O=C(CSc1nc2ccccc2[nH]1)Nc1c(F)cccc1F	.	.	.	.	51.3	.
Cc1cccc(C)c1N(CC(=O)N/N=C/c1cc(Br)c(C)o1)S(C)(=O)=O	/	/	.	/	/	/
Cc1ccc(/C=N/NC(=O)CNC(=O)c2ccc(S(=O)(=O)N(C)C)cc2)cc1	/	/	.	/	/	/
O=C(Oc1nsnc1N1CCCCC1)N1CCOCC1	.	/	.	/	/	/
COc1ccccc1C(=O)NC(C)c1ccccc1 (stereo not drawn)	.	2.4	.	.	56	.
CCCC(C(=O)NC1CCCC1)N(Cc1ccc2c(c1)OCO2)C(=O)c1snc(C(N)=O)c1N (stereo not drawn)	.	.	.	.	97	83
CCCCN=C(Nc1ccc(Cl)cc1)c1cccnc1	.	.	.	.	67.0	.
O=C1CS/C(=N\C(=O)N2c3ccccc3Sc3ccccc32)N1	.	.	.	.	.	67.6
Cc1ccc(S(=O)(=O)/N=S(\C)CC2CC2(Cl)Cl)cc1 (stereo not drawn)	.	.	/	.	58	.
Cc1cc(C)c2c(c1)-c1cc(C)nn1C(c1ccc3c(c1)OCO3)N2 (stereo not drawn)	.	.	.	.	.	.
Cc1ccccc1N1CCN(S(=O)(=O)c2ccc3oc(=O)ccc3c2)CC1	.	.	.	.	.	80.5
CCCNc1nc(C)c(C(C)=O)cc1C#N	.	.	/	.	.	.
Cc1cccc(NC(=O)CN(C)S(=O)(=O)c2cccc3cccnc23)c1	.	.	.	.	.	54
Cc1cc(-c2ccccc2)[nH]c(=O)c1C#N	/	/	.	/	/	/
CC(=O)c1c(OC(=O)c2ccco2)c2ccccc2n1C	.	.	.	.	62.5	.
Cc1ccc(NC(=O)COC(=O)Cn2c(C)csc2=O)cc1	.	.	.	.	.	.
COc1ccc(C(=O)OC(C)CN2CCN(C)CC2)cc1OC (stereo not drawn)	.	.	/	.	.	.
SMILES	cytoskel mod	CYP2C9 act	E-sel TNF inh	CYP2C19 activ	CYP2C19 inhib	CYP2C9 inh
CCOC(=O)Cc1c(C)c2ccc(N(CC)CC)cc2oc1=O	.	2.1	.	.	.	.
CC1(C)Cc2c(c(N3CCOCC3)nc3snc(N)c23)CO1	/	.	.	.	.	.
O=C(N/N=C/c1ccccn1)c1cc(-c2ccc(Cl)cc2)nc2ccccc12	/	/	.	/	/	/
COc1ccccc1NC(=S)N(Cc1ccco1)Cc1cc2cc(C)cc(C)c2[nH]c1=O	/	/	.	/	/	/
C=CCN(C(=O)Cn1c(C(=O)OC)cc2oc(C)cc21)c1ccccc1	.	.	.	.	92.3	.
Cc1ccccc1NC(=O)CSc1nc(N2CCCCC2)nc(N2CCCCC2)n1	.	.	.	.	.	.
COC(=O)Nc1ccc(C)cc1NC(=O)OC	.	.	.	.	.	.
O=C(CN1CCN(Cc2ccccc2F)C1=O)NCc1cccnc1	.	.	/	.	.	.
CCOc1ncccc1C(=O)OCCN1C(=O)c2ccccc2C1=O	.	.	/	.	58.6	.
COc1ccc(NC(=O)C2CCCN2S(=O)(=O)c2ccc3c(c2)CCC(=O)N3)cc1 (stereo not drawn)	.	.	.	.	.	90
Oc1ccc2ccccc2c1CNn1cnnc1	.	.	/	.	.	.
CC(C)(C)n1nnnc1C(c1cccnc1)N1CCN(c2ccccc2F)CC1 (stereo not drawn)	.	/	.	/	/	/
O=C(c1nc(-c2ccccc2)n(-c2ccccc2)n1)N1CCN(S(=O)(=O)c2ccccc2)CC1	/	.	.	.	.	66
COc1cccc(/C=C2\C(=O)N(c3cccc(C)c3)C(=O)c3ccccc32)c1	/	/	.	/	/	/
Cc1ccc(NC(=O)Nc2cc(C)on2)cc1	/	/	.	/	/	/
CCOC(=O)c1ccccc1NC(=O)c1ccc(NS(C)(=O)=O)cc1	.	.	.	.	.	.
CCOC(=O)C1C(=O)C=C(c2ccc(NS(C)(=O)=O)cc2)CC1c1ccco1 (stereo not drawn)	.	.	.	.	.	75
CNC(=O)c1cc2c(s1)CCCCCC2	.	/	.	/	/	/
CCC(C)(CC(=O)N(C)CCC#N)c1ccccc1 (stereo not drawn)	.	.	.	.	.	.
CCOc1ccc(S(=O)(=O)Nc2ccccc2C(=O)Nc2ccccc2N2CCOCC2)cc1	/	.	.	.	84	69
Cc1nc(N)c(Cc2ccc(Cl)cc2Cl)c(N)n1	/	/	.	/	/	/
CSc1ncccc1C(=O)OCC(=O)Nc1ccc2c(c1)OCO2	/	/	.	/	/	/
O=S(=O)(c1cccc(F)c1)N1CCN(Cc2ccc3c(c2)OCO3)CC1	.	.	.	.	91.0	85.8
NC(=O)C1(N2CCCCC2)CCN(C(=O)NC23CC4CC(CC(C4)C2)C3)CC1	.	.	/	.	.	56
O=S(=O)(Cc1ccccc1)N1CCCC1	.	.	/	.	.	.
SMILES	cytoskel mod	CYP2C9 act	E-sel TNF inh	CYP2C19 activ	CYP2C19 inhib	CYP2C9 inh
CC(=O)NCCC(=O)Nc1cc(F)ccc1C	.	.	.	.	.	.
Cc1cc2c(c(=O)o1)C(CC(C)C)C(C#N)=C(N)O2 (stereo not drawn)	.	.	.	.	.	63
CCOc1ccc(CNC(=O)C2CCCN(S(C)(=O)=O)C2)cc1OC (stereo not drawn)	/	.	.	.	.	.
CCOc1ccc(CC2S/C(=N/c3ccccn3)NC2=O)cc1 (stereo not drawn)	.	.	.	.	72	.
CCN(CCCCN1C(=O)c2ccccc2C1=O)c1ccc2c(c1)C(=O)N(C)C2=O	/	.	/	.	.	.
COc1ccccc1N(CC(=O)Nc1ccc(F)c(F)c1)S(C)(=O)=O	.	.	/	.	88	66
COC(=O)CCN(c1ccccc1)S(=O)(=O)c1ccc(OC)cc1	.	.	.	.	.	.
